Results as given in PubChem BioAssay.
Calls of active or inactive are those of the source.

Tests used:
[1] = test system: Human papillomavirus type 1a protein E7 (residues 44-93); assay: small molecules binding HPV E7 44-93 – biochemical, small-molecule microarray, residues 44-93, 635 nm fluorescence, primary screen (AID 1108); conditions: fluorescence 635 nm, higher = more signal;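 note: E7 fragment applied at 1 µg/mL in TBST for 1 h at 4 C; score combines spot fluorescence with its signal to noise ratio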
[2] = hepatitis C replication reporter changes, two-sided – Huh7 cells, luciferase reporter, HCV replication inhibitor project, primary screen (AID 1109); conditions: Huh7 HCV replicon luciferase reporter, 48 h; higher = more signal;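 note: huh7 hepatoma cells harbouring a luciferase neomycin HCV replicon reporter; luciferase luminescence as measure of HCV replicon replication; test concentration not given here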
[3] = biological target: Left-right determination factor 2 (Homo sapiens) (UniProt O00292); assay: small molecules binding LEFTY2 protein – biochemical, small-molecule microarray, 635 nm fluorescence scan, primary screen (AID 1110); conditions: higher = more signal
Left-right determination factor 2 (Homo sapiens), sequence (O00292 whole entry, looked up): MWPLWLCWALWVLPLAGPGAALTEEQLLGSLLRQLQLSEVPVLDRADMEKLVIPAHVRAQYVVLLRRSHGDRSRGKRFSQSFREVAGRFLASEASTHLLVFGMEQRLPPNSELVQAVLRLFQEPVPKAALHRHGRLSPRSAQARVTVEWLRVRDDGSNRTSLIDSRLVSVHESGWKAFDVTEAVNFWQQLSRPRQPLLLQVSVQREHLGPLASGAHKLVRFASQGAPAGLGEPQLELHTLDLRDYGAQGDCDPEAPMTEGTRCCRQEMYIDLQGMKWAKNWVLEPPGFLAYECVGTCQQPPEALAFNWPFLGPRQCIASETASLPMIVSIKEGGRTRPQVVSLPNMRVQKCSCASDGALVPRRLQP

[4] = biological target: Calmodulin-1 (Homo sapiens) (UniProt P0DP23); assay: small molecules binding calmodulin-1 with EGTA – biochemical, small-molecule microarray, Cy5-labelled CALM1, profiling panel (AID 1111); conditions: Cy5-CALM1 binding fluorescence, higher = more signal;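 note: labelled calmodulin applied in Tris saline Tween buffer holding calcium plus EGTA and DTT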
[5] = biological target: Calmodulin-1 (Homo sapiens) (UniProt P0DP23); assay: small molecules binding Ca-loaded calmodulin-1 – biochemical, small-molecule microarray, Cy5-labelled CALM1, plus calcium, artefact control for SMM control-protein annotation, profiling panel (AID 1112); conditions: Cy5-CALM1 binding fluorescence, higher = more signal;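 note: score merges spot fluorescence with signal to noise from triplicate slides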
[6] = probe aWnt5a binding to arrayed compounds – biochemical, biotinylated probe, 635/667 nm fluorescence, primary screen (AID 1113); conditions: small-molecule microarray, higher = more signal;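 note: score merges 667 nm fluorescence intensity with signal-to-noise per printed feature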
[7] = probe aShh binding to arrayed compounds – biochemical, biotinylated probe, 635/667 nm fluorescence, primary screen (AID 1114); conditions: small-molecule microarray, higher = more signal;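 note: probe is biotin-labelled aShh protein from a stem cell growth factor screen; measures binding of labelled protein to compounds printed on the slide; score merges feature fluorescence at 667 nm with signal-to-noise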
[8] = probe aNog binding to arrayed compounds – biochemical, biotinylated probe, 635/667 nm fluorescence, primary screen (AID 1115); conditions: small-molecule microarray, higher = more signal;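 note: probe is biotinylated aNog protein used at 0.15 µg/mL for 1 h at 4 C; z-score combines 667 nm fluorescence of each spot with its signal to noise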
[9] = biological target: Torsin-1A-interacting protein 1 (Homo sapiens) (UniProt Q5JTV8); assay: compound microarray binding of lysate hLAP1 – cell lysate, small-molecule microarray, COS7 lysate, 635/667 nm fluorescence, primary screen (AID 1116); conditions: 635 nm fluorescence, higher = more signal
Torsin-1A-interacting protein 1 (Homo sapiens), sequence (Q5JTV8 whole entry, looked up): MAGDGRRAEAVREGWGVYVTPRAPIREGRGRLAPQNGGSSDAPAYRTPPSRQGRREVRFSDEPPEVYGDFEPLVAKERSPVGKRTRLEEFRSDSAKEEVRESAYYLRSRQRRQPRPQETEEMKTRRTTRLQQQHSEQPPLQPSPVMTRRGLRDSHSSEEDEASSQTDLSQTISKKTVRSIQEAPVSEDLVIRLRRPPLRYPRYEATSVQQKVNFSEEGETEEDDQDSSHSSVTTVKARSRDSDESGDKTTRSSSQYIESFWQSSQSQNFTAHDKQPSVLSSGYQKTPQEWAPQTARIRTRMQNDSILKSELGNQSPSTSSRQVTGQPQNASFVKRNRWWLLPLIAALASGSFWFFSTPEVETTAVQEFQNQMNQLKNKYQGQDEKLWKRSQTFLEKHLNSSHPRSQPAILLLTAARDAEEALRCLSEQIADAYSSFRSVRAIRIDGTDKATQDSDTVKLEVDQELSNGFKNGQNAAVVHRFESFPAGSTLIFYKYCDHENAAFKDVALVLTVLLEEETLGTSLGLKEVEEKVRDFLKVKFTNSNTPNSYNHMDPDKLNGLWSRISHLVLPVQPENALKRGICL

[10] = biological target: Alpha-bungarotoxin (Bungarus multicinctus) (UniProt P60615); assay: compounds binding labelled alpha-BTX control protein – biochemical, small-molecule microarray, Alexa647 label, 635/667 nm fluorescence, artefact control for SMM control protein annotation, profiling panel (AID 1117); conditions: alpha-BTX-A647 binding fluorescence, higher = more signal
Alpha-bungarotoxin (Bungarus multicinctus), sequence (P60615 whole entry, looked up): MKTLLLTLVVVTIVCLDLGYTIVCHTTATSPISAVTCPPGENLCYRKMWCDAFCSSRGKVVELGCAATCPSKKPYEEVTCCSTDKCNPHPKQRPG

[11] = biological target: Albumin (Bos taurus) (UniProt P02769); assay: compounds binding labelled BSA control protein – biochemical, small-molecule microarray, Alexa647 label, 635/667 nm fluorescence, artefact control for SMM control protein annotation, profiling panel (AID 1118); conditions: BSA-A647 binding, fluorescence 635 nm, higher = more signal;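 note: score merges 667 nm emission intensity and signal-to-noise per printed compound spot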
Albumin (Bos taurus), sequence (P02769 whole entry, looked up): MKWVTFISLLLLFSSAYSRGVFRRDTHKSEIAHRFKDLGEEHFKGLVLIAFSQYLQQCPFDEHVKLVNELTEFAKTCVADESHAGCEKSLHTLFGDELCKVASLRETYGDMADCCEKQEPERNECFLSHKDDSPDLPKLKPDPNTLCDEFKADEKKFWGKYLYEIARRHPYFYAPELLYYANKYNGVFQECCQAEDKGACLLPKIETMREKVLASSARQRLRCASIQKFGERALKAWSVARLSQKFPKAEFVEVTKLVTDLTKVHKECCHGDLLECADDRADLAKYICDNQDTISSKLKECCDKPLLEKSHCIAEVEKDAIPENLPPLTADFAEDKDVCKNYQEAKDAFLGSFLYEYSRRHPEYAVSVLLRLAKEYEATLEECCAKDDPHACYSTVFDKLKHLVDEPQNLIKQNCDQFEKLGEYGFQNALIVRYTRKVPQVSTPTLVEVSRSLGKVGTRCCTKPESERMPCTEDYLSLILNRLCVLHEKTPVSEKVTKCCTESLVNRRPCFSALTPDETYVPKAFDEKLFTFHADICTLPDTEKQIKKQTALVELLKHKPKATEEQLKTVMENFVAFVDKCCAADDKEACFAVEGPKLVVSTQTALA

[12] = probe aXIP binding to arrayed compounds – biochemical, NeuroSMM set, 635/667 nm fluorescence, primary screen (AID 1119); conditions: small-molecule microarray, higher = more signal, called active from +8 up or from −8 down;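 note: probe is the protein aXip251-270 applied at 1 µg/mL to compound-printed slides; binding of probe to printed compounds measured as 667 nm fluorescence plus signal to noise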
[13] = probe aNOTCH3 binding on compound microarray – biochemical, small-molecule microarray, 635/667 nm fluorescence, primary screen (AID 1120); conditions: higher = more signal;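 note: probe is a biotin-tagged antibody raised against NOTCH3 rather than NOTCH3 protein; score merges spot fluorescence near 667 nm with spot signal to noise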
[14] = probe aNOTCH2 binding on compound microarray – biochemical, small-molecule microarray, 635/667 nm fluorescence, primary screen (AID 1121); conditions: higher = more signal;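 note: score merges feature fluorescence read at 667 nm with its signal to noise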
[15] = biological target: Carbonic anhydrase 2 (Homo sapiens) (UniProt P00918); assay: compounds binding carbonic anhydrase 2 – biochemical, small-molecule microarray, Alexa647-labelled CAII, profiling panel (AID 1122); conditions: CAII-A647 binding fluorescence, higher = more signal
[16] = COS7 lysate on small-molecule microarray, probe aHis, 635 nm (AID 1123); conditions: COS7 cell lysate, fluorescence, higher = more signal;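 note: z-score combines 667nm fluorescence intensity with signal-to-noise per printed compound spot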
[17] = probe aLAP1 signal on lysate-treated microarray – cell lysate, small-molecule microarray, COS7 lysate, primary screen (AID 1124); conditions: probe aLAP1, fluorescence, higher = more signal;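 note: lysate comes from COS7 cells expressing LAP1 and is applied at 0.3 µg/mL; score merges spot fluorescence near 667 nm with signal-to-noise over triplicate slides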
[18] = test system: Sam68 (KHDRBS1); assay: compounds binding KHDRBS1 protein – biochemical, small-molecule microarray, 635 nm fluorescence, primary screen (AID 1125); conditions: higher = more signal;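 note: score merges 667 nm channel intensity with signal to noise over triplicate slides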
[19] = test system: Chordin-like protein 2 (CHRDL2); assay: compounds binding chordin-like 2 – biochemical, small-molecule microarray, 635 nm fluorescence, primary screen (AID 1126); conditions: fluorescence 635 nm, higher = more signal;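 note: printed compound slides probed with Chrdl2 protein at 4 µg/mL for 1 h at 4 C; score merges 667 nm emission intensity with signal to noise over three replicate slides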
[20] = biological target: Concanavalin-A (Canavalia ensiformis) (UniProt P02866); assay: compounds binding concanavalin A lectin – biochemical, small-molecule microarray, Alexa647 label, 635 nm, artefact control for SMM control protein annotation, primary screen (AID 1127); conditions: ConA-A647 binding fluorescence, higher = more signal;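 note: z combines 667 nm emission intensity with signal-to-noise across three replicate slides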
Concanavalin-A (Canavalia ensiformis), sequence (P02866 whole entry, looked up): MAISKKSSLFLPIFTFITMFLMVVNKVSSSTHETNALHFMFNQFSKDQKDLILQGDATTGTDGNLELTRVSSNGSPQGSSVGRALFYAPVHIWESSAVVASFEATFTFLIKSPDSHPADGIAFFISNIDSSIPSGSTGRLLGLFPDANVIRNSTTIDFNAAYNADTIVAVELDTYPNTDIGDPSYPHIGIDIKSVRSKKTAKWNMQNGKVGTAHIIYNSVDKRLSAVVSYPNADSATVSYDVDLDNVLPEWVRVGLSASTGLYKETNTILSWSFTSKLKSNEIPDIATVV

| SMILES | composite z-score [1] | z-score [2] | composite z-score [3] | composite z-score [4] | composite z-score [5] | composite z-score [6] | composite z-score [7] | composite z-score [8] | composite z-score [9] | composite z-score [10] | composite z-score [11] | composite Z-score [12] | composite z-score [13] | composite z-score [14] | composite z-score [15] | composite z-score [16] | composite z-score [17] | composite z-score [18] | composite z-score [19] | composite z-score [20] |
| --- | --- | --- | --- | --- | --- | --- | --- | --- | --- | --- | --- | --- | --- | --- | --- | --- | --- | --- | --- | --- |
| CCCC=C(CCC)[C@@H](NC(=O)c1ccc(-c2ccccc2)cc1)c1ccc(C(=O)OC)cc1 | 1.38 | -0.552 | -0.394 | 1.84 | 1.31 | 0.194 | 0.0195 | 1.25 | 0.421 | 0.93 | 0.127 | 0.0503 (inactive) | 0.197 | 0.0382 | 0.185 | 2.41 | -0.075 | 1.26 | -0.955 | 0.724 |
| CC(C)NC(=O)[C@@]1(C)c2ccccc2C(=O)N(Cc2cc(F)cc(C(F)(F)F)c2)[C@H]1c1ccc(CO)cc1 | 1.3 | 0.0589 | -0.0164 | 0.304 | 0.418 | -0.0165 | -0.121 | -0.347 | 0.363 | 1.16 | 0.293 | 0.74 (inactive) | 0.191 | -0.102 | 0.645 | 1.03 | 0.433 | 1.23 | 0.153 | 0.674 |
| COc1ccc(CCNC(=O)[C@@H]2c3ccccc3C(=O)N(c3ccc(C)cn3)[C@H]2c2ccc(CO)cc2)cc1 | -0.618 | 0.267 | -1.76 | -0.822 | -0.796 | -0.242 | -0.367 | -0.266 | 3.04 | -0.955 | 0.45 | 0.378 (inactive) | -0.406 | -0.0959 | 0.77 | 1.5 | 0.539 | -0.121 | -1.76 | -1.45 |
| CO[C@@H]1COC(=O)CC=C[C@@H](C)COC(=O)[C@H](COCc2ccccc2)NC(=O)CC=C[C@H]1C | -0.956 | -0.151 | 1.02 | -0.838 | -1.28 | -0.0721 | 0.0278 | -0.298 | 0.325 | -0.397 | -1.2 | 1.13 (inactive) | -0.111 | -0.108 | -0.788 | -0.843 | 0.864 | -0.597 | 1.48 | -2.62 |
| CCOC(=O)[C@H](Cc1ccccc1)NC(=O)CCC1CC(OC(=O)NCc2ccc3c(c2)OCO3)CC2(CCCC(COC(=O)NCC(c3ccccc3)c3ccccc3)O2)O1 (stereo not given in full) | 1.39 | 0.529 | 0.45 | -0.198 | -0.0205 | -0.175 | 0.0723 | -0.233 | 0.313 | 0.363 | 0.48 | -0.718 (inactive) | 0.17 | -0.11 | 0.28 | 0.86 | 0.0713 | 1.32 | 0.226 | 0.329 |
| C[C@H]1Cc2c(-c3ccccc3)nc3c(c2CO1)CN(CCOc1ccccc1)CC3 | 1.33 | -0.56 | 0.945 | 0.491 | -0.416 | -0.0203 | 0.147 | -0.0172 | 0.0704 | 0.269 | 0.68 | -0.2 (inactive) | 0.0667 | -0.112 | 0.352 | 0.71 | 0.292 | 1.3 | 0.521 | 0.993 |
| CC(C)N1CC=CC23O[C@@H]4C=CCCOC(=O)C4[C@H]2C(=O)N(CCCCCCO)[C@@H]3C1=O (stereo not given in full) | -0.558 | -0.845 | -1.39 | -0.0847 | 0.749 | -0.252 | -0.221 | 0.0432 | -0.423 | -0.866 | -0.176 | 0.0157 (inactive) | -0.193 | 0.109 | 0.439 | -0.425 | 0.753 | -0.952 | -1.71 | -0.428 |
| C[C@H](c1ccccc1)N1C(=O)[C@H]2[C@@H]3C(=CC[C@H]2C1=O)C(=O)[C@H]1O[C@H]1[C@H]3O | -0.546 | -4.71 | 0.429 | -0.119 | -0.932 | -0.0405 | 0.0402 | -0.416 | 0.326 | -0.0114 | 0.166 | -0.0238 (inactive) | -0.111 | -0.147 | -0.182 | -0.51 | 0.172 | -0.136 | 1.02 | 0.471 |
| CC(C)CON=C1C[C@@H](O)[C@@H](O)[C@@H]2[C@@H]3C(=O)N([C@@H](C)c4ccccc4)C(=O)[C@@H]3CC[C@H]12 | 1.36 | 0.775 | 0.756 | 0.336 | -0.351 | -0.124 | -0.0011 | -0.0308 | 0.619 | 0.922 | 0.663 | 0.0312 (inactive) | 0.0297 | -0.0959 | 0.378 | 0.754 | -0.0211 | 1.29 | 0.315 | 1.07 |
| CN1C(=O)C2C(C1=O)C1C=C(CCCO)C2C(c2ccc(CN3CCCC3)cc2)N1C (stereo not given) | -0.0161 | -0.259 | 0.175 | -0.573 | -0.0923 | -0.148 | -0.273 | 0.171 | 0.0993 | 0.0035 | -0.356 | -0.816 (inactive) | -0.068 | -0.0907 | -0.221 | -0.377 | 0.0357 | 0.239 | 0.0976 | -0.56 |
| CC(C)=CCCC(C)=CCON=C1[C@H]2CCn3c(=O)n(Cc4cc5c(cc4Cl)OCO5)c(=O)n3[C@H]2[C@H](O)[C@@H]2O[C@H]12 | -0.118 | -0.78 | 0.463 | -0.175 | -0.591 | 0.0388 | -0.138 | -0.181 | 0.989 | -0.112 | -0.0415 | -0.116 (inactive) | 0.204 | -0.131 | -0.158 | -0.605 | 0.0561 | -0.218 | 1.08 | 0.598 |
